These results are taken from PubChem BioAssay (Tox21).

Records with an inconclusive call do not appear. A call without a number means that no potency is given here. Activity calls are given as the source filed them. Calls follow the shape of the dose curve; as a rule, active = well fitted inhibition curve with a large enough effect in the repeat runs; inconclusive = weak or mixed curves; inactive = flat fitted curve, though single readings scatter.

Voltage-gated inwardly rectifying potassium channel KCNH2 (Homo sapiens), sequence (Q12809 whole entry, looked up): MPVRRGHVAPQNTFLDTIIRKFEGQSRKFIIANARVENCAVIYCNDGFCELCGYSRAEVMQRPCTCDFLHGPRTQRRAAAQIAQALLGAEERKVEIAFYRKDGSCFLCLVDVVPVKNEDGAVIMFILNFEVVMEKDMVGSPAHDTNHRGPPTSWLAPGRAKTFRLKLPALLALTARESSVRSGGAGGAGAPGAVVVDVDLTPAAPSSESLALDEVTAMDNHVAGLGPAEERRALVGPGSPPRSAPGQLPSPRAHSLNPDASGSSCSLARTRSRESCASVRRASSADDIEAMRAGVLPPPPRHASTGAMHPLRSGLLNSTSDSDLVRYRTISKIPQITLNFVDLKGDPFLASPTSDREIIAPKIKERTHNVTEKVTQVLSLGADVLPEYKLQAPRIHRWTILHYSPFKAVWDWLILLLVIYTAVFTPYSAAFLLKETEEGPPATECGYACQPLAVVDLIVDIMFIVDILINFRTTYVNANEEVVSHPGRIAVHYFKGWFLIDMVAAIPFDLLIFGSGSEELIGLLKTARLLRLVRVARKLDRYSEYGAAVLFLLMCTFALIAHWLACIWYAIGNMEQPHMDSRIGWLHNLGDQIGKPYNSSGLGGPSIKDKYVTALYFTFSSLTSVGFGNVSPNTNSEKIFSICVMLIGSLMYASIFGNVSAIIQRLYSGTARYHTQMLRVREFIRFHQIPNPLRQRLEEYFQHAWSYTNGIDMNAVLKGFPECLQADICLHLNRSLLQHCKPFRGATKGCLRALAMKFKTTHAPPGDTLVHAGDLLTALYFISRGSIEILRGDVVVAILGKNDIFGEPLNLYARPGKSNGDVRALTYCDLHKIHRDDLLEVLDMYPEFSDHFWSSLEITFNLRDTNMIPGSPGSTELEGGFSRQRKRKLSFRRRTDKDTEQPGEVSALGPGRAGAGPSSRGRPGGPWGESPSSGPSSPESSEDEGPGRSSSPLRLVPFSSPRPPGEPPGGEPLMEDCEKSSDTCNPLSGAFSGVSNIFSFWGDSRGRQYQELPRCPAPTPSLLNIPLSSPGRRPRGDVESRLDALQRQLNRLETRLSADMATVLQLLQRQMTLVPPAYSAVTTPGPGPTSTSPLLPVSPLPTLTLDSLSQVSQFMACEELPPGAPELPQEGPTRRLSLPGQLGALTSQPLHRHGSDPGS

This assay addresses Voltage-gated inwardly rectifying potassium channel KCNH2 (Homo sapiens) (UniProt Q12809). Description: Human Ether-a-go-go-Related Gene (hERG) channel small molecule antagonists: fluorescence cell-based qHTS assay (AID 1671200). Also: nearly all actives have a fitted effect of over 50% in size. Particulars: hERG-U2OS cells, FluxOR thallium flux fluorescence; series mostly up to 76.8 µM. The source says:
National Center for Advancing Translational Sciences [NCATS]
U.S. Environmental Protection Agency [EPA]
National Institutes of Environmental Health Sciences [NIEHS]
National Toxicology Program [NTP]
U.S. Food and Drug Administration [FDA]
Mutations in the hERG channel cause Long QT (LQT) syndrome. LQT syndrome is a cardiac disorder which can cause ventricle arrhythmia and sudden death. Additionally, compounds which block the hERG channel can cause acquired LQT syndrome. Several FDA approved drugs have been removed from the market due to their hERG blocking activity. A cell-based hERG channel inhibition assay can be used to screen chemical compounds that inhibit hERG channel. This assay measures hERG channel activity using thallium ions as surrogate ions to measure potassium into the cells.
Tox21 Assay Protocol Summary:
hERG-U2OS cells were resuspended in culture medium and dispensed into 1536-well, black wall/clear-bottom plates at 1000cells/well/3uL using a Multidrop Combi dispenser (Thermo Fisher, Waltham, MA). After plates were incubated at 37 C overnight, 3 uL of Loading Buffer provided by FluxOR II Potassium Ion Channel Assay kit (Thermo, Carlsbad, CA) was added to each well. The assay plates were then incubated at room temperature in the dark for 1h. […] After the assay plates were incubated at room temperature for 10 min, 1 uL of Stimulus Buffer provided by FluxOR II Potassium Ion Channel Assay kit was added into each well and fluorescence intensity (480nm excitation/540nm emission) was continuously measured for 2 min at 1 second intervals using a Functional Drug Screening System (FDSS) 7000EX kinetic plate reader (Hamamatsu, Japan).
As for `O=C(O)CCSCCC(=O)O`, the Potency entry was “inactive”. On the same count and under the same terms, then `CNC(=O)Nc1ccc(Cl)c(Cl)c1`, with “inactive”; and `NC(CCC(=O)O)C(=O)O` (stereo not given), with “inactive”; and `CCCC[N+](C)(CCCC)CCCC`, with “inactive”.

Regarding `Cc1cc(C)c(N=Nc2c(O)c(S(=O)(=O)O)cc3cc(S(=O)(=O)O)ccc23)cc1C`, the activity change, negative = inhibition was -0.475% [at 6.97 µM] (inactive). As to `CCCCCCCC1CCCC1=O` (stereo not given), the Potency result is “inactive”. For the molecule `CO[C@@]1(NC(=O)CSC[C@@H](N)C(=O)O)C(=O)N2C(C(=O)O)=C(CSc3nnnn3C)CS[C@@H]21`, the Potency result was “inactive”. Same read-out and setting: the result for `NC(=O)N[C@@H](CCC(=O)O)C(=O)O` reads “inactive”; that for `CCOC(=O)COC(=O)c1ccccc1C(=O)OCC`, “inactive”; that for `O=S(=O)(O)c1cccc2ccccc12`, “inactive”. Still for that read-out and setting: the result for `CC1OC1C1CCC2(C)OC2C1` (stereo not given) reads “inactive”; that for `NCCCC(N)(C(=O)O)C(F)F` (stereo not given), “inactive”; that for `CC1=NS(=O)(=O)c2cc(Cl)ccc2N1`, “inactive”. As to `CCCCOC(=O)CCC(C)=O`, the Potency entry is “inactive”.

Turning to `O=[N+]([O-])c1cncn1CCN1CCOCC1`, the Potency result is “inactive”.

Take `COc1cccc(OC)c1C(=O)N[C@@H]1C(=O)N2[C@@H]1SC(C)(C)[C@@H]2C(=O)O`: the Potency result is “inactive”. Still for that read-out and setting: then `C=CCCCCCCCCC(=O)OCC`, with “inactive”; and `CCOC(=O)c1ccccc1`, with “inactive”.

In the case of `CCN(CC#N)c1cccc(C)c1`, the Potency entry was “inactive”. Still for that read-out and setting: the result for `NC(=O)N1c2ccccc2CC(=O)c2ccccc21` reads “inactive”; that for `C=C(C)C(=O)OCC(O)CO` (stereo not given), “inactive”. Still for that read-out and setting: then `CC(C)C(=O)OC(=O)C(C)C`, with “inactive”. On the same count and under the same terms, then `CC(C)c1ccc2ncccc2c1`, with “inactive”; and `CCN[C@H]1C[C@H](C)S(=O)(=O)c2sc(S(N)(=O)=O)cc21`, with “inactive”. Consider `CCNS(=O)(=O)c1ccc(C)cc1`, for which the Potency result was “inactive”. On the same count and under the same terms, the result for `CC(C)NNC(=O)c1ccncc1` reads “inactive”; that for `O=C(O)CC(C(=O)O)S(=O)(=O)O` (stereo not given), “inactive”; that for `Nc1ccccn1`, “inactive”. Still for that read-out and setting: then `CCCC(=O)O[C@]1(C(=O)CC)CC[C@H]2[C@@H]3CCC4=CC(=O)CC[C@]4(C)[C@H]3[C@@H](O)C[C@@]21C`, with “inactive”; and `C=CC(C)(CCC=C(C)C)OC(=O)CC` (stereo not given), with “inactive”. With `C[C@@H]1CCC[C@H](C)N1`, the Potency entry was “inactive”.

For the molecule `CCCCCCCCCCCCCCC(=O)O`, the Potency entry is “inactive”. The same measure, in the same setting: then `Nc1c2c(nc3c1CCC3)CCCC2`, with “inactive”. For `COc1cc(C(=O)OC(COCCC(C)C)CN2CCOCC2)cc(OC)c1OC` (stereo not given), the Potency result was “inactive”.

Take `CO[C@@]1(NC(=O)C(C(=O)O)c2ccc(O)cc2)C(=O)N2C(C(=O)O)=C(CSc3nnnn3C)CO[C@@H]21` (stereo not given in full): the Potency result was “inactive”. Still for that read-out and setting: the result for `CC(C)[C@H]1CC[C@@H](C)CC1=O` reads “inactive”. As for `C=C(C)C(=O)OCCOCCOCCOCCOC(=O)C(=C)C`, the Potency result is “inactive”. Same read-out and setting: then `O=C(CO)[C@@H](O)[C@H](O)[C@H](O)CO`, with “inactive”. As for `CC(C(=O)O)c1cccc(Oc2ccccc2)c1` (stereo not given), the Potency result is “inactive”. In the case of `CNCCO`, the Potency result is “inactive”.
